The results in this text go back to PubChem BioAssay (NCATS).

For one test, the target named is Furin (Homo sapiens) (UniProt P09958). The experiment in a line: Furin counterscreen qHTS for Zika virus inhibitors (AID 1347149).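 Also: purified recombinant full-length human furin enzyme at 5 nM; fluorescence gain from furin cutting a BOC-RVRR-AMC peptide substrate over 15 min; top concentration of the series differs between compounds; nearly all actives have a fitted effect of over 70% in size.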 In a few lines: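 Counterscreen measures cleavage of 2 microM BOC-RVRR-AMC, below its ~15 microM Km, by 5 nM full-length human furin at pH 7.0 after a 15-min compound preincubation. Inhibition derives from the 15-min fluorescence increase at 37C.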
Chain of Furin (Homo sapiens) (P09958 whole entry, looked up): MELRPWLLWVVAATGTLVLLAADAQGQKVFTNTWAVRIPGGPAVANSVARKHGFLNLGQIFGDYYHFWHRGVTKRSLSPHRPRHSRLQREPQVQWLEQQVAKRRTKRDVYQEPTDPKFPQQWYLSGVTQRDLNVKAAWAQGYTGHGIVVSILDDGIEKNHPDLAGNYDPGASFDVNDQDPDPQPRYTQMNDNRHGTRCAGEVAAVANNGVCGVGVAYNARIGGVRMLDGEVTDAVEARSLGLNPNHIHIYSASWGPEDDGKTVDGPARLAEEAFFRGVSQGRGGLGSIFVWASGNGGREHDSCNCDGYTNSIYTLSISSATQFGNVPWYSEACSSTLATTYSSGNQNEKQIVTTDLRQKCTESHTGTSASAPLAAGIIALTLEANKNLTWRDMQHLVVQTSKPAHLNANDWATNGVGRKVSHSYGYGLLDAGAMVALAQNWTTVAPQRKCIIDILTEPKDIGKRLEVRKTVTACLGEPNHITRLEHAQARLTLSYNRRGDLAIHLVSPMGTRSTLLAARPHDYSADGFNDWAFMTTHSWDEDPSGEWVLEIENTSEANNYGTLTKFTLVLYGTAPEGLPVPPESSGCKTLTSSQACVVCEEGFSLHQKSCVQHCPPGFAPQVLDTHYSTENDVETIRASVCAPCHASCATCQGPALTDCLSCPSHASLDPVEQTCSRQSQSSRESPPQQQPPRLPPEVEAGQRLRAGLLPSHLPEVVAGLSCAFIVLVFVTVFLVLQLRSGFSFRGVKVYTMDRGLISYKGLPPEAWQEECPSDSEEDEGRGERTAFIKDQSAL
Background: The purpose of a counterscreen is to sort out artefacts and off-target activity.

For test [1], the system named is Zika virus NS2B-NS3 protease. The experiment in a line: Primary screen GU AMC qHTS for Zika virus inhibitors (AID 1347154). Also: nearly all actives have a fitted effect of over 70% in size. The procedure, abridged: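 Unlinked Zika NS2B hydrophilic domain/NS3 protease domain noncovalent complex (25 nM final) in 10 mM Tris-HCl pH 8.0, 0.01% Tween 20, with AMC peptide substrate. Fluorescence (ex 340, em 450 nm) change over 15 min, room temperature; percent inhibition fitted to 4-parameter Hill equation.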
Background: Quantitative high-throughput screening tests each substance at several concentrations.

The test system of test [2] is Zika virus NS2B-NS3 protease (linked construct). The experiment in a line: 384 well plate NINDS Rhodamine confirmatory qHTS for Zika virus inhibitors (AID 1347164). Also: top concentration of the series differs between compounds; nearly all actives have a fitted effect of over 65% in size. The procedure, abridged: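 Cleavage of Ac-LKRR-Rhodamine 110 (10 microM final) by linked protease (final 5, 30 or 60 nM) was followed as fluorescence at 485/538 nm after 25 min, room temperature, dark. Compounds preincubated ~15 min.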

Test [3] in a line: Vero cells viability qHTS for Zika virus inhibitors (AID 1347167). In a few lines:
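To flag cytotoxic protease inhibitors, viability is measured by ATP-dependent luminescence (CellTiter Glo) after cells attached overnight receive compound for 24 to 48 hours in DMEM with 4% FBS.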

The nature of test [4]: Tertiary RLuc qRT-PCR qHTS assay for Zika virus inhibitors (AID 1347169). Also: top concentration of the series differs between compounds; nearly all actives have a fitted effect of over 55% in size. In a few lines:
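Inhibition of ZIKV-RLuc replication in Vero cells, read as Renilla luminescence 1-1.5 hrs after live-cell substrate addition, following 48-72 hrs infection at MOI 1-2 in presence of compound.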
In general terms: Quantitative PCR measures a nucleic acid by following its amplification.

The nature of test [5]: qHTS to identify inhibitors of the type 1 interferon - major histocompatibility complex class I in skeletal muscle: primary screen against the NCATS Pharmaceutical Collection (AID 1347407).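 Also: luminescence of HiBiT knocked into endogenous HLA-B as interferon-induced MHC class I level.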 In a few lines: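 A qHTS format is used: 8-point, 1:5 compound series with 46 uM top final concentration, applied alongside 4 ng/ml IFN-beta to HLA-B*08:01-HiBiT knock-in myoblasts. Luminescence is measured after 24 h treatment.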

Test [6] has as its system Zika virus NS2B-NS3 protease (unlinked). Kind of test: Optimization of GU AMC qHTS for Zika virus inhibitors: Unlinked NS2B-NS3 protease assay (AID 1347151). Also: nearly all actives have a fitted effect of over 80% in size. Also: potency is read from the fitted curve at half-maximal effect. The procedure, abridged: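 In this qHTS, compounds acted on 25 nM unlinked Zika NS2B–NS3 in pH 8.0 Tris/Tween buffer. Cleavage of an AMC peptide ran 15 min at room temperature, to about 20% conversion.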
For test [7], the system named is Zika virus NS2B-NS3 protease (unlinked complex). The experiment in a line: Primary screen GU Rhodamine qHTS for Zika virus inhibitors: Unlinked NS2B-NS3 protease assay (AID 1347159). Also: nearly all actives have a fitted effect of over 60% in size. In a few lines: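 Unlinked NS2B/NS3, 25 nM; Rhod110 peptide, 1.5 microM; compounds, up to 114 microM. Reaction run 15 min at RT in 10 mM Tris-HCl pH 8.0, 0.01% Tween 20; kinetic fluorescence change fitted with a 4-parameter Hill model.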

In test [8] the test system is Zika virus NS2B-NS3 protease (linked construct). Kind of test: Primary screen NINDS Rhodamine qHTS for Zika virus inhibitors (AID 1347160). Also: nearly all actives have a fitted effect of over 55% in size. The procedure, abridged: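 Single-chain NS2B-NS3 protease, 25 nM, pH 8.0; compounds preincubated 15 min. Activity: Rhodamine110 release from 1.5 microM substrate over 15 min, room temperature, data fitted to 4-parameter Hill.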

Test [9] deals with Lysine-specific demethylase 5B (Homo sapiens) (UniProt Q9UGL1). The experiment in a line: Optimization screen for KDM5B Histone Demethylases FDH coupled qHTS against the LOPAC library (AID 1347166). The procedure, abridged:
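KDM5BDeltaAP (200nM final) in 50mM HEPES pH 7.5, 0.01% Tween-20 was preincubated with compound for 10 min at room temperature. A substrate mix of 12.5uM H3K4Me3, 25uM a-ketoglutarate, ascorbate, Fe2+, NAD+ and formaldehyde dehydrogenase was then added. NADH fluorescence (340/450 nm) was read initially and after 30 min.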

A short description of test [10]: qHTS to identify inhibitors of the type 1 interferon - major histocompatibility complex class I in skeletal muscle: primary screen against the NCATS LOPAC collection (AID 1347405).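 Also: lytic HiBiT luminescence reporting HLA-B protein level.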 The procedure, abridged: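 After 24 h at 37 C with compounds (7-point, 1:4.3 dilutions, 46 uM top final) plus 4 ng/ml IFN-beta, luminescence from lytic HiBiT detection was measured. HLA-B*08:01 in C25cl48 myoblasts carried an endogenous C-terminal HiBiT tag; medium lacked dexamethasone.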

The nature of test [11]: qHTS for inhibitors of adenylyl cyclases using a fission yeast platform: a pilot screen against the NCATS LOPAC library (AID 1347410). In a few lines: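 Inhibition of GNAS-stimulated AC9 activity in S. pombe was inferred from derepression of a PKA-repressed fbp1-GFP reporter, measured as cytometric fluorescence after 18 h at 30C with compounds at up to 57 µM.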
The target in test [12] is N-terminal Xaa-Pro-Lys N-methyltransferase 1 (Homo sapiens) (UniProt Q9BV86). The experiment in a line: qHTS Assay for Inhibitors of N-terminal methyltransferase 1 (NTMT1): LOPAC validation of the NTMT1 SAHH-coupled ThioGlo3 Assay (AID 1347143).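 Also: SAH from peptide methylation measured as thiol fluorescence via SAHH coupling and ThioGlo3; nearly all actives have a fitted effect of over 70% in size.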 Also: potency is read from the fitted curve at half-maximal effect. The procedure, abridged: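 In this qHTS pilot against the LOPAC set, 125nM NTMT1 met compounds tested at multiple concentrations, and fluorescence was normalized to background.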
Chain of N-terminal Xaa-Pro-Lys N-methyltransferase 1 (Homo sapiens) (Q9BV86 whole entry, looked up): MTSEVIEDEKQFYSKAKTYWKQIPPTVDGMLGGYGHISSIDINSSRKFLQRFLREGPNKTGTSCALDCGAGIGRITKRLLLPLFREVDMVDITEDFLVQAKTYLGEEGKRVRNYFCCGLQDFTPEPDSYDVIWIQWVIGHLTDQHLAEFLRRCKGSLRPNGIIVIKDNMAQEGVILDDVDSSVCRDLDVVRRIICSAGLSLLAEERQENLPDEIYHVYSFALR

Unmarked numbers belong to inactive results. Inconclusive results are not listed. Active and inactive are the calls of the source. Calls follow the shape of the dose curve; as a rule, active = well fitted curve in the direction sought with a large enough effect; inconclusive = small, poorly fitted or top-dose-only effect, or another doubt; inactive = no such curve, though single readings can be large; an effect the other way counts as inactive or inconclusive.

Chain of Lysine-specific demethylase 5B (Homo sapiens) (Q9UGL1 whole entry, looked up): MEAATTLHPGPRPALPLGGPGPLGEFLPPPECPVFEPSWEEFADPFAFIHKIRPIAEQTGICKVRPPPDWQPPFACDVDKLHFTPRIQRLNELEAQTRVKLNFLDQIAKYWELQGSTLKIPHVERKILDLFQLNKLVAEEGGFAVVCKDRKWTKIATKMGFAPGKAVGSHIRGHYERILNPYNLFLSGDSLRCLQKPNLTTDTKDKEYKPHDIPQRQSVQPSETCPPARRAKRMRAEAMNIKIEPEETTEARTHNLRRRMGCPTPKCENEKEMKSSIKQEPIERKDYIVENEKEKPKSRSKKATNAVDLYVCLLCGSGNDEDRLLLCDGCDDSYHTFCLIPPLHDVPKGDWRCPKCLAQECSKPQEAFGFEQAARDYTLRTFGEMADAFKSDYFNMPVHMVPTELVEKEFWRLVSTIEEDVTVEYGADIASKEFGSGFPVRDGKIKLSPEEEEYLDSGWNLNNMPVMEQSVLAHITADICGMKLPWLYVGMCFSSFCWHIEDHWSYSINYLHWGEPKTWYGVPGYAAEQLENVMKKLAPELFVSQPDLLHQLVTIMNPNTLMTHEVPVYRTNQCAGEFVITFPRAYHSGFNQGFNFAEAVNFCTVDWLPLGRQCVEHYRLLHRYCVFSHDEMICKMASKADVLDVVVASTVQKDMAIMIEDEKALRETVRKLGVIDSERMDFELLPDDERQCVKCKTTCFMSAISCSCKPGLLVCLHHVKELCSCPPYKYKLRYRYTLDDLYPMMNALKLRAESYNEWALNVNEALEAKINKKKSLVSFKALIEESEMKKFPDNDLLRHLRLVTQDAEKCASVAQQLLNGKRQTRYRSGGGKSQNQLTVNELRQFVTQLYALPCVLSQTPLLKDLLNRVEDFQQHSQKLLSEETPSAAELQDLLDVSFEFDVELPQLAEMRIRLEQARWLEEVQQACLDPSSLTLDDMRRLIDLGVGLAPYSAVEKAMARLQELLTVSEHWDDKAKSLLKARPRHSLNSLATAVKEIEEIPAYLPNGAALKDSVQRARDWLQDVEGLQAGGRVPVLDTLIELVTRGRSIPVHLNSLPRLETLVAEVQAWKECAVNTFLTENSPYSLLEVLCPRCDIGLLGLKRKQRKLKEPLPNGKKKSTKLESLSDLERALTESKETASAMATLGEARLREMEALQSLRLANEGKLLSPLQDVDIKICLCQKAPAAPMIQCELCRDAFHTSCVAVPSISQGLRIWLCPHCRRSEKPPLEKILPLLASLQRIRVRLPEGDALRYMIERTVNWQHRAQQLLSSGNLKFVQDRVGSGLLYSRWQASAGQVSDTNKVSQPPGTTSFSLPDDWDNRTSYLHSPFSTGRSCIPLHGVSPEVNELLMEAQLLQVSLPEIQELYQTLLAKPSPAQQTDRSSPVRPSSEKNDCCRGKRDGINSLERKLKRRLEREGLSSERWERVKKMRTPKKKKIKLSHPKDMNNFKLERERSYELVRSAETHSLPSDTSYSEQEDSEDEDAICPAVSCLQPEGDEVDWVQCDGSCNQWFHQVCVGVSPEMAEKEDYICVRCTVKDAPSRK

Regarding `COc1c2occc2cc2ccc(=O)oc12`, the Potency entry (in the test with Furin (Homo sapiens); in [1]; in test [2]; in [3]; in test [4]; in [5]) was “inactive” each time.
Turning to `CN(C)CCCC1(c2ccc(F)cc2)OCc2cc(C#N)ccc21` (stereo unspecified), the Potency result in test [6], in test [1], in [7], in test [8] and in test [10] was “inactive” each time. Also, the compound was classed as inactive in test [9] and in test [11].
With `C[C@@H](c1ncncc1F)[C@](O)(Cn1cncn1)c1ccc(F)cc1F`, the Potency result in [12], in [6], in [1] and in test [10] was “inactive” each time. Also, the compound was called inactive in [11].
As for `Cc1cc(Cl)ccc1OCCCC(=O)NO`, the Potency result in test [6], in test [1] and in test [10] was “inactive” each time. Also, the compound was called inactive in test [11].
Turning to `NNc1nncc2ccccc12`, the Potency in [12] is 79.4 µM (active). Further, the Potency entry in test [6], in test [1], in [10] and in [5] was “inactive” throughout. Besides, the compound was called inactive in test [11].
`O=c1ccc2ccc(O)c(O)c2o1`: the Potency in test [12] was 39.8 µM (active). For the same compound, the Potency result in [6], in [1] and in test [10] was “inactive” throughout. The result in [11] was inactive.
As for `O=C1NC(=O)C(c2ccccc2[N+](=O)[O-])=C1Nc1ccc(O)c(Cl)c1`, in [12], the Potency is 28.2 µM (active). The Potency entry in test [6] and in [1] was “inactive” in each case. In [11], the compound was classed as inactive.
Consider `Cc1cccc(-c2[nH]ncc2-c2ccc3ncccc3n2)n1`, for which the Potency result in test [12], in [6] and in test [1] was “inactive” in each case. For the same compound, the result in test [11] was inactive.
Consider `C[C@H](Cc1ccc(O)c(O)c1)[C@@H](C)Cc1ccc(O)c(O)c1`, for which the Potency in test [12] is 10 µM (active); in [6] it was 9.47 µM (active). Moreover, the Potency entry in test [10] is “inactive”. Also, the result in test [11] was inactive.
For `CN1C(C(=O)Nc2ccccn2)=C(O)c2sccc2S1(=O)=O`, the Potency result in [1] is “inactive”.
For `CCOC(=O)C(C)Oc1cccc2c(=O)n(CC(=O)Nc3ccc4c(c3)OCCO4)ccc12` (stereo unspecified), the Potency in [6] was 21.2 µM (active). Further, the Potency entry in test [1] and in test [10] was “inactive” throughout. For the same compound, the call in test [11] was inactive.
On to `CNC[C@H](O)c1ccc(O)c(O)c1`, for which the Potency entry in [12], in test [6], in test [1], in test [10] and in test [5] was “inactive” in each case. Also, the call in test [11] was inactive.
